CCT chaperon mod – changes cytosolic chaperonin activity | purified chaperonin ATPase assay, HTRF ADP detection, 30 min | activity change, % (test concentration not listed), hits read low | 0.3% of 360,000 active | AID 651819; in the data active means activity change below about -30%; further: on the % scale 0 is the no-effect control and ±100 the full control effect
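First, chaperonin was dispensed at 40 nM or 20 nM final depending on batch activity. Next, compounds were pinned at 76 uM and ATP added at 10 uM. After 30 min at 37 °C, ADP detection reagents ran 30 min at ambient temperature.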
Mm-Cpn inhibitor – blocks the Methanococcus maripaludis chaperonin Mm-Cpn. purified Mm-Cpn ATPase, ADP Transcreener TR-FRET. 0.031% of 330,000 active. Potency, µM (doses to about 76.9 µM), inactives show top-dose activity, negative = inhibition, actives largely listed as inhibitors; further: potency means the concentration at half of the fitted maximal effect; on the % scale 0 is the no-effect control and ±100 the full control effect; nearly all actives have a fitted effect of over 80% in size
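ATPase turnover read by TR-FRET ADP competition (Eu cryptate antibody/ADP-d2, 665/590 nm): 10uM ATP final, 25nM Mm-CPN final, 30 min 37degC after 10-min compound preincubation, pH 7.4 Tris/KCl/MgCl2/DTT buffer.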
Rango complex inh – inhibitors of Rango-importin beta complex formation | Q14974 | Rango CFP/YFP FRET sensor + importin beta, 45 min | Potency, µM (top dose mostly 92.2 µM), inactives show top-dose inhibition of complex formation | AID 540263 | 0.031% of 340,000 active; calls by dose curve;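 further: potency means the concentration at half of the fitted maximal effect; 0% = DMSO wells and 100% = buffer wells lacking importin beta; nearly all actives have a fitted effect of over 15% in size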
Target sequence (Q14974 whole entry, looked up): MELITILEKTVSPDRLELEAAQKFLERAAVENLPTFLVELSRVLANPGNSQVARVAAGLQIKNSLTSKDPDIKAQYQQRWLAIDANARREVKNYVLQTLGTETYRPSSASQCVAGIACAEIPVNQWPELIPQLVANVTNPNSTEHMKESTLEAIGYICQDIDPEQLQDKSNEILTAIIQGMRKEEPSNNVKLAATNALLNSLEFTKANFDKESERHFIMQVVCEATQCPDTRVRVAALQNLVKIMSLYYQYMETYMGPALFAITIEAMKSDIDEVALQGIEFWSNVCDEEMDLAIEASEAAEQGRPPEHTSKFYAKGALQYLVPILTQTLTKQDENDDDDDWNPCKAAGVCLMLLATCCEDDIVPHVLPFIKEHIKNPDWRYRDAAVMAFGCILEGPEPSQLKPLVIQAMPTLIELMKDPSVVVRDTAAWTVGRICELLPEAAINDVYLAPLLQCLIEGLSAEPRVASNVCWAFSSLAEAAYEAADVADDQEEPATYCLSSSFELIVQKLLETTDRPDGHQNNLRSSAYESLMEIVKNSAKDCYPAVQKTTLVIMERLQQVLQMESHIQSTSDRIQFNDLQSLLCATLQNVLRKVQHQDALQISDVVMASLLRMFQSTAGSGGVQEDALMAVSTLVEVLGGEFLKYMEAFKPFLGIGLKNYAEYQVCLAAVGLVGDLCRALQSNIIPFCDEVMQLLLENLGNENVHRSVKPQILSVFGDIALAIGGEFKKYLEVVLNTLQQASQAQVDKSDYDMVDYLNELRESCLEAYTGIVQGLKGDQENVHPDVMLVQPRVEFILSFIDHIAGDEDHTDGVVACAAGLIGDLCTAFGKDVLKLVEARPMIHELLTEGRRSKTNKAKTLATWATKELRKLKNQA
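FRET biosensor (snurportin 1 IBB flanked by EYFP and cerulean), 50 nM, with compound 5 min, then 0.125 microM importin beta in PBS, 1 mM DTT, 0.02% Tween-20, 0.1% BSA. CFP/YFP ratio read after 45 min at room temperature; pre-read flags interference.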
B2AR arrestin – beta2AR (human) beta-arrestin recruitment activity. 0.02% of 330,000 active. beta-arrestin recruitment to beta2AR, cell-based reporter. AID 492947. Potency, µM (titrated, usually from 46.1 µM), inactives show at the top dose activation, actives largely listed as activators;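 further: potency means the concentration at half of the fitted maximal effect; 0% = DMSO controls and full agonism = EC100 isoproterenol or metaproterenol; nearly all actives have a fitted effect of over 65% in size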
Rango release inh – inhibitors of RanGTP-induced Rango-importin beta complex dissociation. Biochemical FRET Rango-importin beta, RanGTP-induced dissociation. Potency, µM (doses to about 46.1 µM), for the others: top-dose activity change, negative = inhibition. 0.071% of 340,000 active; calls by dose curve; further: potency means the concentration at half of the fitted maximal effect; % of control where 0% means no effect; nearly all actives have a fitted effect of over 45% in size
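Compounds sat 5 min at room temperature with 0.1 uM Rango biosensor plus 0.25 uM importin beta, then FRET pre-read. RanGTP-RCC1 (0.6 uM Ran, 2mM GTP, 0.2 uM RCC1) added for 45 min, and the CFP/YFP post-read measured blocked complex dissociation.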
* marks the source's active call; other numbers are inactive results; ? = inconclusive; · = no result shown; [ ] = another dose, or the depositor's remark. Only some compounds are listed: those with a hit (about 0.43% of all), similar ones and a draw of the others. Unless noted, the call rests on the fitted dose curve; in most records, active means well fitted curve in the direction sought with a large enough effect; inconclusive means small, poorly fitted or top-dose-only effect, or another doubt; inactive means no such curve, though single readings can be large; an effect the other way counts as inactive or inconclusive.

SMILES | CCT chaperon mod | Mm-Cpn inhibitor | Rango complex inh | B2AR arrestin | Rango release inh
CC1(C)C(=O)Nc2ccccc2N1C(=O)COc1cc(Cl)ccc1Cl | 0 | 0% | 4% | 0% | -6%
O=C(Nc1ccc(S(=O)(=O)N2CCCC2)cc1)c1cccc(OC(F)F)c1 | 0 | -5% | 2% | 0% | 5%
COc1ccc(-n2c(NC(=O)c3ccco3)c(C#N)c3nc4ccccc4nc32)cc1 | -60* | -5% | ? | 0% | ?
CCn1cc(C(=O)N2CCCc3ccccc32)c2cc(OC)c(OC)cc2c1=O | -30* | 3% | 1% | 0% | 2%
CC(=O)Nc1c(Cl)cc(Cl)c2c1Cc1cc(Cl)ccc1-2 | -48* | · | 6% | · | 1%
CCCCCCN1CCN(C2CN(Cc3cn(Cc4ccccc4)nn3)S(=O)(=O)C2)CC1 (centres undefined) | -32* | · | · | · | ·
CCn1cc(C(=O)N2CCN(c3ccccc3OC)CC2)c2cc(OC)c(OC)cc2c1=O | 2 | 1% | 0% | 0% | 31%
COc1ccc(S(=O)(=O)NCCc2cn3nc(C)c(C)nc3n2)cc1F | 1 | -5% | ? | 0% | ?
Cc1ccc(-n2c(O)c(C=Nc3cc(C)on3)c3ccccc3c2=O)c(C)c1 | -3 | -2% | ? | 0% | 9.2µM*
Cc1cc(SCC(=O)c2ccc3c(c2)OCO3)nc2ccccc12 | -69* | ? | 1% | 0% | 15%
CCN(CC)CCN1CNC(=S)NC1 | -34* | · | · | · | ·
CC1CCCCN1C(=O)c1cnn2c(C(F)(F)F)cc(-c3ccco3)nc12 (centres undefined) | 0 | 0% | ? | 0% | 9.2µM*
CCc1ccc(/C=C2\Oc3cc(OS(C)(=O)=O)ccc3C2=O)cc1 | -7 | -1% | ? | 0% | 8.2µM*
O=C(NN=Cc1ccccc1C(=O)O)c1cccc(S(=O)(=O)Nc2cccc(C(F)(F)F)c2)c1 | 2 | -1% | 6% | 0% | 1%
O=C(COC(=O)c1cc(=O)[nH]c2ccc(Br)cc12)c1ccccc1 | -33* | -4% | ? | 0% | -8%
O=C1CC(Sc2ncccn2)C(=O)N1c1ccccc1 (centres undefined) | 1 | 2% | 5% | -1% | 11%
Cc1ccc(OCC(=O)NCc2cccnc2)cc1 | 0 | 2% | -1% | 1% | -8%
CCc1noc(C)c1C(=O)N1CCCC(N2CCN(c3cccc(Cl)c3)CC2)C1 (centres undefined) | 1 | -3% | -3% | 0% | -1%
O=C(N/N=C/c1cc2c(cc1Br)OCO2)c1ccccn1 | -2 | 0% | 2% | 0% | -9%
CCOc1cc(C(=S)N2CCOCC2)ccc1OS(=O)(=O)c1ccccc1[N+](=O)[O-] | -1 | -4% | -1% | 1.2µM* | 1%
Cc1cc2c(c(=O)n1-c1ccccc1)C1O[C@](c3ccsc3)(Cc3ccccc31)O2 | · | -7%[15.4 µM] | · | 0%[9.22 µM] | ·
Cc1cc(=O)oc2c(CN3CCCCC3)c(O)c(Cl)cc12 | 0 | -13% | ? | 0% | ?
CCOC(=O)C1=CCN(S(=O)(=O)c2ccc(C)cc2)C1c1ccccc1F (centres undefined) | 2 | · | · | · | ·
O=C(CCc1c[nH]c2ccccc12)NCc1ccc2c(c1)OCO2 | 1 | 1% | 0% | -1% | -9%
C/C(=N\N=C1\NC(=O)C(CC(=O)Nc2ccc(C)c(Cl)c2)S1)C(C)(C)C (centres undefined) | -44* | 3% | ? | 0% | 14%
Cn1nnnc1Sc1ncnc2scc(-c3ccc(-c4ccccc4)cc3)c12 | · | ? | ? | 2% | -8%
COc1ccc(S(=O)(=O)N(CC(=O)NC2CC2)c2ccc(C)cc2)cc1 | 0 | 1% | -11% | 0% | -1%
COC(=O)c1cccc(NC(=O)Cc2nc(-c3ccccc3)sc2-c2ccc(C)cc2)c1 | 1 | 50µM* | -1% | 0% | 0%

Screens as filed in PubChem.
